The structures appear in SMILES notation. Several values for one entry are separate records, joined by “and”; a condition that tells them apart may be missing. Equal entries are not always repeated. Values without a mark were called inactive. Inconclusive results are not listed. Activity calls are given as the source filed them. Unless noted, calls come from the whole dose curve; as a rule, active = well fitted curve in the direction sought with a large enough effect in the repeat runs; inconclusive = weak or mixed curves; inactive = no such curve, though single readings can be large; an effect the other way counts as inactive or inconclusive.

Experiment [1] concerns the target Thyrotropin receptor (Homo sapiens) (UniProt P16473). As to the kind of experiment: qHTS assay to identify small molecule antagonists of the thyroid stimulating hormone receptor (TSHR) signaling pathway (AID 1259385; calls by dose curve; note: nearly all actives have a fitted effect of over 20% in size; note: potency is the fitted concentration of half-maximal effect). The procedure, abridged: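 TSHR-HEK293 cells (800/well) plated 18 h, then compounds with Ro20-1724 and TSH at 1.5 ng/mL final, 30 min at room temperature. cAMP quantified by HTRF (cAMP-d2/anti-cAMP-cryptate, 1 h); 15 concentrations in triplicate.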
(In general: qHTS replaces the single test concentration by a dilution series.)

Experiment [2] in a line: qHTS assay to identify small molecule agonists of the estrogen receptor alpha (ER-alpha) signaling pathway in the presence of an antagonist - cell viability counter screen (AID 1259386).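 Note: series mostly up to about 92 µM; cells exposed to compounds for 22 h at 37 °C before the viability read; nearly all actives have a fitted effect of over 30% in size.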 The gist of the method: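 Cell viability in VM7Luc4E2 cells (endogenous full-length ER-alpha) measured by CellTiter-Fluor fluorescence in the same wells as the luciferase screen. Cells pre-cultured 5 days in charcoal-stripped serum, then treated 22 h with compounds at 15 concentrations plus 10.0nM ICI-182,780.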

Experiment [3] has as its target Progesterone receptor (Homo sapiens) (UniProt P06401). As to the kind of experiment: qHTS assay to identify small molecule agonists of the progesterone receptor (PR) signaling pathway (AID 1346784; calls by dose curve; note: nearly all actives have a fitted effect of over 30% in size). The procedure, abridged: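 Agonist mode, quantitative HTS format in a HEK 293T line expressing a UAS-controlled beta-lactamase reporter; 16 hr compound exposure at 37C in 2% charcoal-stripped FBS, then LiveBLAzer B/G FRET fluorescence.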

Experiment [4] shares this target. As to the kind of experiment: qHTS assay to identify small molecule antagonists of the progesterone receptor (PR) signaling pathway (AID 1346795; active = well fitted inhibition curve with a large enough effect in the signal ratio in the repeat runs, not every such curve was filed as active; the % refers to the signal ratio). The procedure, abridged:
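HEK293T PR-UAS-bla reporter cells in charcoal-stripped serum (2%) received compound after a 6 hr settling period, followed by R5020 agonist at 1 nM final; 16 hr incubation preceded the FRET substrate step and fluorescence measurement.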

A short description of experiment [5]: qHTS assay to identify small molecule antagonists of the progesterone receptor (PR) signaling pathway - cell viability counter screen (AID 1346798). Note: series mostly up to about 92 µM; nearly all actives have a fitted effect of over 50% in size. The procedure, abridged:
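Same-well multiplex: after 16 hr at 37C with compound and R5020 stimulation, HEK293T cells carrying a UAS-bla reporter received LiveBLAzer substrate (2 hr RT), then CellTiter-Glo (30 min RT) for luminescent viability.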

The nature of experiment [6]: qHTS assay to identify small molecule agonists of the progesterone receptor (PR) signaling pathway - cell viability counter screen (AID 1346799; calls by dose curve; note: nearly all actives have a fitted effect of over 45% in size). The procedure, abridged:
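Counter screen for cytotoxicity: compound-treated PR-UAS-bla HEK293T cells (16 hr, 37C, 5% CO2) were assayed with CellTiter-Glo, luminescence measured after 30 min at room temperature.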

Experiment [7] in a line: qHTS assay to identify small molecule antagonists of the TGF-beta/Smad signaling pathway - cell viability counter screen (AID 1346824). Note: nearly all actives have a fitted effect of over 50% in size. The procedure, abridged:
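SBE-bla HEK 293T cells, incubated overnight, then compound plus 0.25 ng/mL TGF-beta1 (stock added) for 5 hr at 37 C. Viability was read in the same wells by CellTiter-Glo luminescence after 30 min at room temperature.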

A short description of experiment [8]: qHTS assay to identify small molecule agonists of the TGF-beta/Smad signaling pathway - cell viability counter screen (AID 1346829). Note: top concentration of the series differs between compounds; nearly all actives have a fitted effect of over 45% in size. The gist of the method:
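Compound-treated SBE-bla HEK 293T cells (5 hr, 37 C) were assessed for viability with CellTiter-Glo in parallel with the reporter read.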

Experiment [9] can be described thus: qHTS assay to identify small molecule agonists of the TGF-beta/Smad signaling pathway (AID 1346859; active = well fitted activation curve with a large enough effect in the signal ratio in the repeat runs, not every such curve was filed as active; the % refers to the signal ratio; note: series mostly up to about 77 µM). The procedure, abridged:
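Smad-responsive beta-lactamase reporter cells (HEK 293T) received compounds from DMSO stocks after overnight attachment, were incubated 5 hr, then treated 2 hr with FRET substrate before dual-emission fluorescence measurement (405 nm excitation).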

The target in experiment [10] is Thyrotropin-releasing hormone receptor (Homo sapiens) (UniProt P34981). As to the kind of experiment: qHTS assay to identify small molecule antagonists of the thyrotropin-releasing hormone receptor (TRHR) signaling pathway (AID 1346877; active = well fitted inhibition curve with a large enough effect in the repeat runs, not every such curve was filed as active; note: series mostly up to about 51 µM). The procedure, abridged:
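TRHR-expressing HEK293 cells loaded with calcium dye for 2 h at 37 C; compounds pre-incubated 5 min at room temperature before TRH challenge at 1 nM final. Intracellular calcium fluorescence read kinetically for 3 min; 15 concentrations in triplicate.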

Experiment [11] shares this target. Description: qHTS assay to identify small molecule agonists of the thyrotropin-releasing hormone receptor (TRHR) signaling pathway (AID 1346891; calls by dose curve; note: series mostly up to about 58 µM). The gist of the method: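 Agonist-mode calcium mobilisation screen: TRHR-transfected HEK293 cells cultured overnight (18 h), dye-loaded for 2 h at 37 °C, exposed to compounds, and monitored by fluorescence for 3 min.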

A short description of experiment [12]: Human pregnane X receptor (PXR) small molecule agonists, qHTS cell viability counter screen (AID 1346977). Note: nearly all actives have a fitted effect of over 50% in size. The procedure, abridged:
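Measures live-cell protease fluorescence (CellTiter-Fluor) in PXR-Luc HepG2 cells treated 24hr with compounds at 37C. Cells had 5hr to attach before pin transfer of DMSO solutions.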

The nature of experiment [13]: Caspase-3/7 induction in HepG2 cells by small molecules, qHTS assay (AID 1346978). Note: nearly all actives have a fitted effect of over 15% in size. The procedure, abridged: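 Wild-type HepG2 cells, 2,000/well, settled 5 hr at 37 C and 5% CO2, then compound-treated for 17 hr; caspase-3/7 activity read by luminescent Caspase-Glo 3/7 after 30 min at room temperature.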
The nature of experiment [14]: Caspase-3/7 induction in CHO-K1 cells by small molecules, qHTS cell viability counter screen (AID 1346979). Note: nearly all actives have a fitted effect of over 35% in size. Note: potency is the fitted concentration of half-maximal effect. The gist of the method: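 In the same wells as the caspase read, viability of compound-treated wild-type CHO-K1 cells was assessed using CellTiter-Fluor, added after 16hr at 37C and measured by fluorescence following 1hr further incubation.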
A short description of experiment [15]: Caspase-3/7 induction in CHO-K1 cells by small molecules, qHTS assay (AID 1346980). Note: nearly all actives have a fitted effect of over 15% in size. The gist of the method: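 Wild-type CHO-K1 cells exposed to compounds for 17hr at 37 C, 5% CO2. Caspase-3/7 activity then measured by Caspase-Glo 3/7 luminescence after 30min at room temperature.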
The nature of experiment [16]: Caspase-3/7 induction in HepG2 cells by small molecules, qHTS cell viability counter screen (AID 1346981). Note: series mostly up to about 92 µM; nearly all actives have a fitted effect of over 30% in size. The procedure, abridged:
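Wild-type HepG2 cells, 2,000/well, settled 5 hr at 37 C, 5% CO2 before compound addition. Viability read by CellTiter-Fluor fluorescence, reagent added after 16 hr compound exposure, then 1 hr at 37C, in the same wells as the caspase read.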

The target in experiment [17] is Nuclear receptor subfamily 1 group I member 2 (Homo sapiens) (UniProt O75469). Description: Human pregnane X receptor (PXR) small molecule agonists, qHTS assay (AID 1346982). Note: nearly all actives have a fitted effect of over 35% in size. Note: potency is the fitted concentration of half-maximal effect. The gist of the method:
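PXR-Luc HepG2 reporter cells (CYP3A4-driven luciferase) in 5% charcoal-stripped FBS medium, plated 5 h before compound addition, then treated 24 h at 37C. Luciferase read by ONE-Glo luminescence after 30 min at room temperature.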

Experiment [18] has as its target Nuclear receptor subfamily 1 group I member 2 (Rattus norvegicus) (UniProt Q9R1A7). As to the kind of experiment: Rat pregnane X receptor (rPXR) activation by small molecules, qHTS assay (AID 1346983). Note: nearly all actives have a fitted effect of over 20% in size. The note with it: rPXR luciferase reporter cells, One-Glo luminescence, 24 h; max activation: hits give high values. The gist of the method:
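Cell-based rPXR activation assay: rPXR cells, 2,000 per well, rested 5hr at 37 C, then exposed to compounds in DMSO for 24 hr at 37 C. Luciferase activity read by One-Glo luminescence after 30 min at room temperature.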

The target of experiment [19] is Nuclear receptor subfamily 1 group I member 2 (Homo sapiens) (UniProt O75469). Description: CYP3A4 induction through human pregnane X receptor (PXR) by small molecules, qHTS assay (AID 1346984). Note: nearly all actives have a fitted effect of over 40% in size. The gist of the method: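 DPX-2 HepG2 cells carrying a PXR response element and CYP3A4-promoter luciferase construct, treated with compounds 24 hr at 37C. Then P450-Glo CYP3A4 Luciferin-IPA substrate (3uM final) for 3 hr at 37C, One-Glo added, luminescence read.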
Chain of Nuclear receptor subfamily 1 group I member 2 (Homo sapiens) (O75469 whole entry, looked up): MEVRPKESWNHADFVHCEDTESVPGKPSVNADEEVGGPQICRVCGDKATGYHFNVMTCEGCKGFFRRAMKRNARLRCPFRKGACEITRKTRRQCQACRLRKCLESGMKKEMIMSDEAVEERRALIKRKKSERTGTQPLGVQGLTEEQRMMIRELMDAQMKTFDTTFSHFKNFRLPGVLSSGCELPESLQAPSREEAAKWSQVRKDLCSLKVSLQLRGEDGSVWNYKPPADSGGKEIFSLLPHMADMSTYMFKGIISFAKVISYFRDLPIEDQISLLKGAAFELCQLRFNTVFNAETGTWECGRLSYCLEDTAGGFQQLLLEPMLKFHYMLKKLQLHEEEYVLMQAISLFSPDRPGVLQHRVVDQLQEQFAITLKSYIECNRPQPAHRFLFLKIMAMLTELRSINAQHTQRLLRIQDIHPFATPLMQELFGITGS

For experiment [20] the target is unchanged. As to the kind of experiment: Human pregnane X receptor (PXR) activation by small molecules, qHTS assay (AID 1346985). Note: nearly all actives have a fitted effect of over 40% in size. The procedure, abridged: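 DPX-2 cells (HepG2 co-transfected with a PXR response element and a CYP3A4-promoter luciferase construct) were seeded at 2,000 per well, rested 5 hr at 37C, then exposed to DMSO-dissolved compounds for 24 hr. Activation was read as luciferase luminescence.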
% is set by controls: 0 for no effect and ±100 for the full control effect.

Chain of Progesterone receptor (Homo sapiens) (P06401 whole entry, looked up): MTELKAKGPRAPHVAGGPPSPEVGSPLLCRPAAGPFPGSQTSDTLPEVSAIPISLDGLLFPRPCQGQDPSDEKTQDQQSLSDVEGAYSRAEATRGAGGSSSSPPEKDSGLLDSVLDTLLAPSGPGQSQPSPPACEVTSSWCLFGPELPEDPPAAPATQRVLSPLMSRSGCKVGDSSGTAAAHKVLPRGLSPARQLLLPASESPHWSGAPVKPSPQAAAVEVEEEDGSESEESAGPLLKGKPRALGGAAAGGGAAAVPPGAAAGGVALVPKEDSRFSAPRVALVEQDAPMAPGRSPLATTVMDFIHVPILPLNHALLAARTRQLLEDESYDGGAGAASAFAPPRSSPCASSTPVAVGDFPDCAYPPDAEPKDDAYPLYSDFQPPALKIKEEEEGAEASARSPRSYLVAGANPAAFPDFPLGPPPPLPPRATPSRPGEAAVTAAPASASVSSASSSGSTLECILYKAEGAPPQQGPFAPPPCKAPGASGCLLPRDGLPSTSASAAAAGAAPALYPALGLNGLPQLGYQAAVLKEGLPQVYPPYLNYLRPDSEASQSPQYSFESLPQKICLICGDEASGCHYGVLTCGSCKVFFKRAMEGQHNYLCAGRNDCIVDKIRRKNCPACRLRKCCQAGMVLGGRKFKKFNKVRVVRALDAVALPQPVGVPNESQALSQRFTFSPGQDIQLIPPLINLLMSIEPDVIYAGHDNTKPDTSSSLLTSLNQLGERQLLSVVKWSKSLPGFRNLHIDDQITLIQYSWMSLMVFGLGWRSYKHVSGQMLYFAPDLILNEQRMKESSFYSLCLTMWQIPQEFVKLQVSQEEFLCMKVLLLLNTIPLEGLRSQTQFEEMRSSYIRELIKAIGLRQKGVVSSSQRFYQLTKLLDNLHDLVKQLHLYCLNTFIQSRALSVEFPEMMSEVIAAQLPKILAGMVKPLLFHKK
Chain of Thyrotropin receptor (Homo sapiens) (P16473 whole entry, looked up): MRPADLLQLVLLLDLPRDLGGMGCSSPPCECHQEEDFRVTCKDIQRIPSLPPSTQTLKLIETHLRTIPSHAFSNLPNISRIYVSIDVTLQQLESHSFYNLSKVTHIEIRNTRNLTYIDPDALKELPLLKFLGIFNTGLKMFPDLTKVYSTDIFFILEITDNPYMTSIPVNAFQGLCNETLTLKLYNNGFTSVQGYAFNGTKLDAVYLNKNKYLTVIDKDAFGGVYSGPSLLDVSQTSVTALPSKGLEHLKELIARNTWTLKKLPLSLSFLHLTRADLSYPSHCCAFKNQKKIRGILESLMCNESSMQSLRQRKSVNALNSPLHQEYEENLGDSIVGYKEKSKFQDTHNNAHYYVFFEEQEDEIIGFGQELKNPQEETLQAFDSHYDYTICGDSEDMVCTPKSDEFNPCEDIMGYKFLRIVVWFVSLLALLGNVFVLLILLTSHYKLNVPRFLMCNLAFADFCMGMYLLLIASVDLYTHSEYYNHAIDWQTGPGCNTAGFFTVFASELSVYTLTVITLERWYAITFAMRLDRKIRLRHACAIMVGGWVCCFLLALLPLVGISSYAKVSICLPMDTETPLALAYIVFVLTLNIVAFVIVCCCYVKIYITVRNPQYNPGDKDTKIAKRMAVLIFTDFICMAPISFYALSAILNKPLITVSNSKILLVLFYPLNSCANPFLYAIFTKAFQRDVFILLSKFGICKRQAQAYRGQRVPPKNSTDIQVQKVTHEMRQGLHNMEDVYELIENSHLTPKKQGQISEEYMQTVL
Chain of Thyrotropin-releasing hormone receptor (Homo sapiens) (P34981 whole entry, looked up): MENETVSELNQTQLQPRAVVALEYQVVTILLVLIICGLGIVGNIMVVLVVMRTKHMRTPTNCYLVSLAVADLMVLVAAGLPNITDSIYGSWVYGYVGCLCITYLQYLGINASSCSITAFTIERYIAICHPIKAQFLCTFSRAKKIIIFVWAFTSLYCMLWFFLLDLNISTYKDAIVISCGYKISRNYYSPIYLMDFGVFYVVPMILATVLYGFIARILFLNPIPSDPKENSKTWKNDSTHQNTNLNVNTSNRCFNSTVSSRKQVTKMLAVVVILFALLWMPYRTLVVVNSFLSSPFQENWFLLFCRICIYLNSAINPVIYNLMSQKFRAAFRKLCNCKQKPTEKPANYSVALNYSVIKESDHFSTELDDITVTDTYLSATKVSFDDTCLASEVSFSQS
Chain of Nuclear receptor subfamily 1 group I member 2 (Rattus norvegicus) (Q9R1A7 whole entry, looked up): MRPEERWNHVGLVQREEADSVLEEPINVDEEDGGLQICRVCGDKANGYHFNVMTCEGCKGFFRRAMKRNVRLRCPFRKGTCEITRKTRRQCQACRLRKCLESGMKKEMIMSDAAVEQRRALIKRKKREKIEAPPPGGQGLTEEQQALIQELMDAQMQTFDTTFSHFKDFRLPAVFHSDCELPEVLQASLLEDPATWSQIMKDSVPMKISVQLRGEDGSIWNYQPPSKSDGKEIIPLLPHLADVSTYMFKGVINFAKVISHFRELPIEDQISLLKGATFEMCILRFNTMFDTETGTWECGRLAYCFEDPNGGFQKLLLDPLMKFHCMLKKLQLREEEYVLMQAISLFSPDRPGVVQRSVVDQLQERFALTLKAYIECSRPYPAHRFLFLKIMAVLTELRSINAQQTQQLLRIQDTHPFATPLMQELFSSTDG

`N#Cc1ccc(Cl)cc1`: the Potency result in [1], in experiment [2], in [3], in experiment [4], in experiment [5] and in experiment [6] was “inactive” throughout. The Potency entry in experiment [7], in [8], in experiment [10], in experiment [11], in experiment [12] and in [13] was “inactive” throughout. The Potency entry in experiment [14], in experiment [15], in experiment [16] and in experiment [17] was “inactive” throughout. Further, the outcome in experiment [9] was inactive.
Regarding `Cl/C=C\Cl`, the Potency entry in [1], in experiment [2], in experiment [3], in experiment [4], in experiment [5] and in [6] was “inactive” each time. Also, the Potency entry in [7], in experiment [8], in [10], in experiment [11], in experiment [12] and in experiment [13] was “inactive” in each case. Also, the Potency entry in [14], in experiment [15] and in experiment [17] was “inactive” throughout. Also, the call in experiment [9] was inactive.
`CN1C(=O)NC(=O)C(C)(C2=CCCCC2)C1=O` (stereo not given): the Potency result in experiment [1], in experiment [2], in [3], in experiment [4], in experiment [5] and in experiment [6] was “inactive” in each case. The Potency result in experiment [7], in [8], in [11], in experiment [12], in experiment [13] and in experiment [14] was “inactive” each time. Further, the Potency result in experiment [15], in experiment [16], in experiment [17], in [19] and in [20] was “inactive” each time. Besides, the call in experiment [9] was inactive. For the same molecule, the max activation in experiment [18] was -1.51% and -2.62%.
As to `CCOP(O)OCC`, the Potency result in [1], in experiment [2], in [3], in [4], in experiment [5] and in experiment [6] was “inactive” each time. The Potency result in [7], in experiment [8], in experiment [10], in [11], in experiment [12] and in experiment [13] was “inactive” in each case. Further, the Potency result in [14], in experiment [15], in experiment [16] and in [17] was “inactive” throughout. Moreover, the result in experiment [9] was inactive.
As for `CCC(Cl)CCl` (stereo not given), the Potency result in experiment [1], in experiment [2], in [3], in experiment [4], in experiment [5] and in experiment [6] was “inactive” in each case. In addition, the Potency result in [7], in [8], in [10], in [12], in experiment [13] and in [14] was “inactive” throughout. Moreover, the Potency entry in experiment [15], in [16] and in [17] was “inactive” each time. Besides, in experiment [9], the outcome was inactive.
With `C[N+](C)(C)CCCl`, the Potency entry in [1], in experiment [2], in [3], in experiment [4], in [5] and in experiment [6] was “inactive” in each case. Further, the Potency entry in [7], in experiment [8], in experiment [10], in experiment [11], in experiment [12] and in experiment [13] was “inactive” each time. For the same molecule, the Potency entry in experiment [14], in experiment [15] and in [16] was “inactive” each time. Moreover, the molecule was called inactive in experiment [9].
With `C=CCC1([C@H](C)CCC)C(=O)NC(=O)NC1=O`, the Potency entry in [1], in experiment [2], in experiment [3], in experiment [4], in experiment [5] and in experiment [6] was “inactive” in each case. The Potency result in experiment [7], in experiment [8], in experiment [10], in experiment [11], in experiment [12] and in experiment [13] was “inactive” in each case. Further, the Potency result in [14], in experiment [15], in experiment [16] and in experiment [17] was “inactive” each time. Also, in [9], the molecule was classed as inactive.
As to `Nc1nc(=S)[nH][nH]1`, the Potency entry in experiment [1], in experiment [2], in experiment [3], in experiment [4], in [5] and in experiment [6] was “inactive” each time. Also, the Potency result in experiment [7], in experiment [8], in experiment [10], in experiment [12], in experiment [13] and in experiment [14] was “inactive” each time. Moreover, the Potency result in [15], in [16] and in experiment [17] was “inactive” each time. Besides, the result in experiment [9] was inactive.
For `O=C(CCl)c1ccc(Cl)cc1Cl`, the Potency is 23.7 µM (active) in experiment [1]; 68.2 µM (active) and 26.6 µM (active) in experiment [14]; 60.8 µM (active) and 29.8 µM (active) in experiment [17]. Also, the Potency result in [2], in experiment [3], in experiment [4], in experiment [5], in [6] and in experiment [7] was “inactive” each time. Also, the Potency entry in experiment [8], in experiment [10], in experiment [12], in experiment [13], in [15] and in experiment [16] was “inactive” each time. For the same molecule, the result in experiment [9] was inactive.
